# Results from PubChem BioAssay AID1347076 (National Center for Advancing Translational Sciences (NCATS), 2019).
# About 13,000 (3.2%) of roughly 400,000 compounds were called active. Where a call stands in place of a potency, no number is given. Another 18% or so got no clear call; they are omitted. Calls come from the whole dose curve; as a rule, active = well fitted cell-killing curve with a large enough effect; inconclusive = small, poorly fitted or top-dose-only effect, or effect the other way; inactive = flat fitted curve, though single readings scatter. The sample as a whole holds a higher share of actives than the screen did.
# Assay: qHTS assay for MDR1-selective chemotherapeutics: Primary screen using the drug-selected MDR subline cells KB-V1; note: nearly all actives have a fitted effect of over 60% in size
# Conditions: KB-V1 MDR cells viability, CellTiter-Glo, 72 h; series mostly up to 46.1 µM
# Method in brief: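 Drug-selected KB-V1 cells, grown in DMEM lacking phenol red with 10% FBS, receive compound titrations; after three days at 37 degrees C, surviving cell ATP is quantified by CellTiter-Glo luminescence and responses normalized and curve-fitted.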
# Potency is the fitted concentration of half-maximal effect.
row,Structure (SMILES),Potency
1,COc1cc(/C=N/NC(=O)c2ccoc2C)ccc1OCCN1CCCCC1,inactive
2,O=C(Nc1ccccc1Br)c1cc(CN2CCCC2)on1,inactive
3,O=C(Nc1cccc(Cl)c1)c1cc([N+](=O)[O-])ccc1N1CCN(CCO)CC1,inactive
4,CC1(C(=O)Nc2cccnc2)Cc2c(-c3ccccc3)ccnc2O1 (stereo unspecified),inactive
5,COc1ccc(C(=O)Nc2nc(-c3ccc(S(=O)(=O)N4CCOCC4)cc3)cs2)cc1,16.4 µM (active)
6,COc1cc(Cl)c(C)cc1Nc1nnc(-n2nc(C)cc2C)c2ccccc12,inactive
7,CCN1CCN(c2ccc(/C=C/c3ccnc4ccccc34)cc2)CC1,inactive
8,COc1ccc(N2CCN(S(=O)(=O)c3ccc(-c4coc(C)n4)cc3)CC2)cc1,inactive
9,COc1ccc(NC(=O)C[C@H]2C(=O)N(CCc3ccccc3)C[C@@H]2C)cc1,inactive
10,CCc1ccc(S(=O)(=O)N/N=C\c2ccc([N+](=O)[O-])o2)cc1,inactive
11,CCn1cc(C(=O)N2CCN(C3CCCCC3)CC2)c2cc(OC)c(OC)cc2c1=O,inactive
12,O=C(NCCCN1CCOCC1)c1cc2c(s1)CCC2,inactive
13,Cc1ccc(S(=O)(=O)N(C)C)cc1NC(=O)/C=C/c1cccs1,14.6 µM (active)
14,COc1ccc(-c2nc(CN3CCC(C(=O)NCCN(CC(C)C)CC(C)C)CC3)c(C)o2)cc1OC,inactive
15,Cc1ccccc1NC(=O)c1ccc(COc2ccc3c(C)cc(=O)oc3c2)cc1,inactive
16,Cc1ccc(Nc2nnc(SCC(=O)c3cc4ccccc4o3)s2)cc1C,20.6 µM (active)
17,CC1(C(=O)NCc2ccco2)Cc2c(-c3ccc4c(c3)OCO4)ccnc2O1 (stereo unspecified),2.59 µM (active)
18,CCc1nc2c(OCCOc3ccccc3)cccn2c1N(C)C(=O)c1ccc(OC)cc1,inactive
19,C=CCOC(=O)C1=C(C)NC(C)=C(C(=O)OCC=C)C1c1cccs1,16.4 µM (active)
20,Cc1ccc(NC(=O)Cn2cnc3nc4c(cc3c2=O)CCCC4)cc1Cl,inactive
21,COc1cc(C)cc(CN2CCC(Cc3ccccc3)CC2)c1O,inactive
22,COc1ccc(N(CC(=O)N2CCCCCC2)S(=O)(=O)c2ccccc2)cc1,inactive
23,COc1cccc(C(=O)NC2(C(F)(F)F)C(=O)Nc3c2c(=O)[nH]c(=O)n3-c2ccc(C)cc2)c1 (stereo unspecified),inactive
24,O=C(O)c1ccccc1Cc1ccc(F)c2ccccc12,inactive

row,Structure (SMILES),Potency
1,COc1ccc(C(C(=O)NC2CCCCC2)N(C(=O)Cc2c[nH]c3ccccc23)c2ccccc2)cc1OC (stereo unspecified),23.1 µM (active)
2,CCCn1c(NCc2ccccc2F)nc2ccccc21,inactive
3,O=C(Nc1ccc(Cl)cn1)c1ccccc1-c1ccccc1,inactive
4,CCCS(=O)(=O)NC(=O)C1(C)CCCN(C(=O)c2cccs2)C1 (stereo unspecified),inactive
5,CC(=O)Nc1ccc2nc(SCCOc3cc(C)cc(C)c3)sc2c1,inactive
6,COc1ccc(-c2[nH][nH]c(=O)c2NC(=O)c2ccc([N+](=O)[O-])cc2)cc1,inactive
7,CC1CC(C)CN(C(=O)CSc2nnc(CSc3ncccn3)n2C)C1 (stereo unspecified),inactive
8,COc1ccccc1Cc1c(-c2ccc(Cl)cc2)nc2ccc(Cl)cn12,inactive
9,COc1ccc(C(=O)O/N=C(\N)Cc2ccc(Cl)cc2Cl)cc1OC,23.1 µM (active)
10,CC1=C(C(=O)N2CCOCC2)CC(CC(=O)NCC2CCCCC2)C(=O)N1Cc1ccc(F)cc1 (stereo unspecified),inactive
11,COc1cc(CNCc2ccc3c(c2)OCO3)c([N+](=O)[O-])cc1OC,inactive
12,Cc1nccn1-c1ccc(NC(=O)[C@H]2O[C@@H](n3cnc4c(N)ncnc43)[C@H](O)[C@@H]2O)cc1,inactive
13,OCCn1c(-c2ccccc2)csc1=Nc1ccccc1,14.6 µM (active)
14,CCc1ccc(C(CNc2nc(C(F)(F)F)nc3ccccc23)N(C)C)cc1 (stereo unspecified),16.4 µM (active)
15,Cc1ccc(NS(=O)(=O)c2ccc(N/N=C/c3ccccc3OCC(=O)O)c([N+](=O)[O-])c2)c(C)c1,inactive
16,CCc1nc2c(=O)[nH]cnc2o1,inactive
17,COc1ccc(CN2C(=O)C(CC(=O)NCCCCc3ccccc3)CC(C(=O)N3CCOCC3)=C2C)cc1 (stereo unspecified),inactive
18,Cc1ccc(C(C)(C)C)c(OCCCCN2CCCC2)c1,20.6 µM (active)
19,CC1(C(=O)NS(=O)(=O)c2cccc(F)c2)CCN1C(=O)Cc1ccc(Cl)cc1Cl (stereo unspecified),inactive
20,CCSc1ccccc1C(=O)NCc1ccc(OC)cc1,20.6 µM (active)
21,CC1(Oc2cccc(F)c2)CCN(Cc2ccccc2OC(F)F)C1 (stereo unspecified),inactive
22,O=C(Nc1cccc(S(=O)(=O)N2CCCCC2)c1)c1cncc(Br)c1,inactive
23,C[C@H]1CN([C@@H](C)CO)S(=O)(=O)c2ccc(Br)cc2O[C@H]1CN(C)C(=O)c1cnccn1,inactive
24,COC(=O)[C@H]1C[C@H](OC(=O)NCc2ccccc2)[C@@]2(O)CN(S(=O)(=O)c3ccc(C)cc3)CC2[C@H]1C(=O)OC (stereo partly specified),inactive

row,Structure (SMILES),Potency
1,Cc1cc(C)cc(Nc2ncnc3onc(-c4ccc(F)cc4)c23)c1,inactive
2,CN(CC(=O)Nc1cccc(F)c1)CC(=O)Nc1cccc([N+](=O)[O-])c1,11.6 µM (active)
3,CN(c1ccccc1)S(=O)(=O)c1cc(C(=O)Nc2nc3ccccc3[nH]2)ccc1Cl,3.66 µM (active)
4,CN1CCN(C(CNC(=O)c2ccccc2F)c2ccc3c(c2)OCO3)CC1 (stereo unspecified),inactive
5,CCOc1ccc(CNC(=O)c2ccc3c(c2)nnn3C2CCCC2)cc1,inactive
6,COc1ccccc1N1CCN(c2ncnc3onc(-c4cccc(Cl)c4)c23)CC1,inactive
7,Cc1cc(C)cc(-n2ccnc2SCC(=O)Nc2nc3ccccc3s2)c1,inactive
8,C[C@H]1CN([C@@H](C)CO)C(=O)c2cc(C3=CCCCC3)cnc2O[C@@H]1CN(C)C(=O)Cc1ccccc1,inactive
9,CC1(C)NC(=O)N(CC(=O)Nc2ccc(-c3ccccc3)cc2)C1=O,inactive
10,Cc1ccc(C)c(N2CCN(C(=O)C3CCC(CNS(=O)(=O)c4cccs4)CC3)CC2)c1 (stereo unspecified),inactive
11,CCN(CC)S(=O)(=O)c1cc(C(=O)Nc2ccccn2)ccc1C,23.1 µM (active)
12,COC(=O)CSc1nc2ccccc2c(=O)n1Cc1ccccc1,inactive
13,CCCc1c(C)nc2scc(-c3ccc(Cl)cc3)n2c1=O,inactive
14,COc1cccc(OCCOc2cccc(/C=N/n3cnnc3)c2)c1,18.4 µM (active)
15,Cc1ccc(S(=O)(=O)N2CCOCC2)cc1NC(=O)c1ccncc1,inactive
16,O=C1NC[C@H](CCCCN2C[C@H](Cc3ccc(O)cc3)N(CCc3ccccc3)C(=O)C2=O)N(CCc2ccccc2)C1=O,inactive
17,CC(=O)Nc1c(-c2ccc(C)cc2)nc2ccc(Cl)cn12,inactive
18,Cc1ccc(Cn2c(C)c3cnn(CC(=O)NCc4ccccc4)c(=O)c3c2C)cc1,inactive
19,Cc1ccc(S(=O)(=O)NC2CCCCCC2)cc1,20.6 µM (active)
20,CN(C)C(CNC(=O)c1cccc(S(=O)(=O)N2CCc3ccccc3C2)c1)c1ccccc1 (stereo unspecified),inactive
21,COc1ccc(CNC(=O)c2cc3c(-c4ccccc4F)nn(C)c3s2)c(OC)c1,inactive
22,CCC1=Nc2cc(C(=O)NCCN3CCCC3)ccc2Sc2ccc(C)cc21,inactive
23,Cc1ccc(OCCC(=O)OCC(=O)N2c3ccccc3NC(=O)C2(C)C)cc1,inactive
24,CCN1CCN(c2c(Cl)cccc2NC(=O)c2ccc(Br)o2)CC1,inactive

row,Structure (SMILES),Potency
1,COc1ccc(CC(N)c2csc(NC(=O)NC(c3ccccc3)c3ccccc3)n2)cc1 (stereo unspecified),inactive
2,CCc1nc2c(OCCC3CCCCC3)cccn2c1N(C)C(=O)c1ccco1,inactive
3,CCc1ccc(-c2cc(C(=O)NCc3ccco3)c3ccccc3n2)s1,inactive
4,CC1CCN(c2nc3ccc(C(=O)N4CCN(c5ccccc5)CC4)cc3s2)CC1,inactive
5,COc1cc(C(C)=O)ccc1OC(C)C(=O)Nc1ccc(S(=O)(=O)N2CCCC2)cc1 (stereo unspecified),inactive
6,CCOc1ccc(CNC(=O)c2ccc3nc(CC)c(CC)nc3c2)cc1OC,inactive
7,CC(C)NC(=O)N1Cc2cc(C(=O)NCC(F)(F)F)nc(-c3cccc(-c4cc5ccccc5o4)c3)c2[C@@H]1CCO,inactive
8,Cc1nnc2n1N=C(c1ccccc1)CS2,inactive
9,Cc1cc2nc(NC(=O)c3ccc(S(=O)(=O)N4CCOCC4)cc3)sc2cc1C,inactive
10,Cc1ccc(S(=O)(=O)N2CCN(C(=O)COC(=O)c3c(C)noc3C)CC2)c(C)c1,inactive
11,COc1ccc(OCCCn2c(C)nc3cc(C)c(C)cc32)cc1,inactive
12,CCSc1nnc(-c2cc3c(s2)-c2ccccc2CC3)o1,inactive
13,C[C@@H]1CN([C@@H](C)CO)C(=O)c2cc(NS(C)(=O)=O)ccc2O[C@@H](C)CCCCO[C@H]1CN(C)C(=O)Nc1ccc2c(c1)OCO2,inactive
14,O=C(OCc1ccccc1)N1CCC2CC1c1ccc(-c3ccc4c(c3)OCO4)cc12 (stereo unspecified),inactive
15,COc1ccc(N(CCC#N)S(=O)(=O)c2ccc(Cl)cc2)cc1,16.4 µM (active)
16,COc1ccc(CCCNC(=O)C2Cc3c(-c4cccc(C(N)=O)c4)ccnc3O2)cc1 (stereo unspecified),inactive
17,CC(=O)OC[C@@H]1CN(Cc2ccccc2)C[C@H](n2cnc3c(NCc4ccco4)ncnc32)O1,inactive
18,CC(=NCc1ccco1)C1=C(O)c2ccccc2C1=O,inactive
19,O=C(CC[C@H]1O[C@@H](n2ccc(=O)[nH]c2=O)[C@H](O)[C@@H]1O)N[C@H](Cc1ccccc1)C(=O)NCCCN1CCCC1=O,inactive
20,Cc1cccc2cc(CN(Cc3nnnn3Cc3ccccc3)C3CCCC3)c(=O)[nH]c12,20.6 µM (active)
21,COc1ccc(/C(N)=N/OC(=O)Cc2ccccc2)cc1,inactive
22,CCN(CC)c1cc(NC2CCCCC2)c2c3c(onc13)-c1ccccc1C2=O,inactive
23,CCOc1ccc(NC(=O)c2cnn(-c3ccccc3)c2-n2cccc2)cc1,inactive
24,COc1ccc2c(c1)CCc1cn3ncc(C#N)c3nc1-2,1.3 µM (active)
